Results from paper PMC5540273 (PLoS ONE, 2017).

tested on: T1, YANK3; details: concentration: 1 μM, replicates: in singlicate; n = 1
T1 construct: gene STK32C
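Also: KINOMEscan kinase panel screen.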

Row | SMILES | %Inh [%]
1 | Nc1nc(N)c2nc(-c3ccccc3)[nH]c2n1 [SKF-12778] | 13
2 | COc1cc2nccc(Nc3cccc(Oc4ccccc4)c3)c2cc1OC.Cl [GW284543] | 1
3 | CCc1ccc(-c2ccc3c(c2)-c2nn(C)cc2S(=O)(=O)N3C)cc1 | 0
4 | O=C(NCc1cccs1)c1cc(C(=O)c2c(Cl)cccc2Cl)c[nH]1 [GW823670] | 0
5 | CCCC(=O)Nc1n[nH]c2ncc(-c3cccc4ccccc34)cc12 [SB-642057] | 42
6 | CCC(=O)c1c(-c2ccccc2)c2cc(Cl)ccc2c(=O)n1Cc1cc(S(C)(=O)=O)n(CC(F)F)n1 | 0
7 | Nc1ncnc2c1ncn2-c1cccc(F)c1 [SKF-97560] | 0
8 | Cc1c(Cn2c(C)nn3c(=O)cc(N4CCO[C@H](C)C4)nc23)cccc1C(F)(F)F [GSK2373690] | 8
9 | COc1cc(Nc2nccc(N3CCC(NC(=O)C4COc5ccccc5O4)C3)n2)cc(OC)c1OC (stereo not drawn) [GSK1379761] | 19
10 | Cc1ccccc1COc1cc(-n2cnc3cc(Cl)ccc32)sc1C(N)=O [GW813349] | 35
11 | Cc1ccc(-c2ccc3c(ccc4sc5c(c43)NC[C@@H](C)N=C5N(C)C)n2)cn1 | 0
12 | Fc1cccc(CSc2nnc(-c3ccc4c(c3)CCO4)o2)c1 | 0
13 | CN1C(=O)C(Nc2cc(Cl)c(O)c(Cl)c2)=C(c2ccc(Cl)cc2)C1=O [SB-404321] | 0
14 | CCC(=O)c1c(-c2ccccc2)c2cc(Cl)ccc2c(=O)n1Cc1ccc(C(=O)O)cc1 | 5
15 | COc1cc(Nc2nccc(N3CCC(NC(=O)C(C)c4ccc(Cl)cc4)C3)n2)cc(OC)c1OC (stereo not drawn) [GSK1379757] | 0
16 | C[C@@H]1CC[C@H](C(=O)NC2CCCCC2)CN1c1cc(-c2ccc3c(N)n[nH]c3c2)nc(N)n1 [GSK2291363] | 26
17 | COc1ccc(-c2coc3ccc(-c4nnc(SCc5cccc(C#N)c5)o4)cc23)cc1 | 11
18 | CCS(=O)c1ccc(-c2coc3ccc(-c4nnc(C)o4)cc23)cc1 (stereo not drawn) | 0

Row | SMILES | %Inh [%]
19 | Cc1cc(Nc2nc(-c3cccc(C)n3)nc3ccccc23)ccn1 [GW872411] | 0
20 | COC(=O)c1c(-c2ccccc2)c2cc(Br)ccc2c(=O)n1Cc1ccc(S(C)(=O)=O)cc1 | 36
21 | Nc1nccc2scc(-c3ccc4c(c3)CCN4C(=O)Cc3ccccc3)c12 [GSK2576924] | 0
22 | O=C(NCCNc1ccnc(Nc2ccc(F)cc2)n1)Nc1ccc2c(c1)OCO2 [GSK1379882] | 0
23 | COC(=O)c1c(-c2ccccc2)c2cc(Br)ccc2c(=O)n1Cc1ccc(NC(=O)CCC(=O)O)cc1 | 0
24 | Nc1ncnc2c1ncn2-c1ccc(Cl)cc1 [AH2635] | 0
25 | O=C(Nc1n[nH]c2cc(-c3ccccc3F)ccc12)C1CC1 [SB-733371] | 0
26 | Nc1n[nH]c2nnc(-c3ccccc3)c(-c3ccccc3)c12 [GW554060] | 26
27 | FC(F)(F)c1ccc(-c2ncn(CCCN3CCOCC3)c2-c2ccncc2)cc1 [SB-217780] | 7
28 | COc1ccc(-n2cnc3c(N)ncnc32)cc1 [SKF-97236] | 0
29 | CCC(=O)c1c(-c2ccccc2)c2cc(Cl)ccc2c(=O)n1Cc1cc(C(=O)NC2CC2)n(C)n1 | 20
30 | CCC(=O)c1c(-c2ccccc2)c2cc(Cl)ccc2c(=O)n1Cc1cc(S(C)(=O)=O)n(CCC(C)(C)O)n1 | 23
31 | COC(=O)c1c(-c2ccccc2)c2cc(C)ccc2c(=O)n1Cc1ccccc1 | 17
32 | COc1cc(Nc2ccnc3ccc(C(F)(F)F)cc23)cc(OC)c1OC [GW577382] | 44
33 | COc1ccc(-c2cc3c(C)nc(N)nc3n([C@H]3CC[C@H](OCCO)CC3)c2=O)cn1 | 0
34 | Cc1nnc(-c2ccc3ncn(-c4ccc(S(C)=O)cc4)c3c2)o1 (stereo not drawn) | 4
35 | COc1cc2ncn(-c3cc(OCc4ccc(S(C)(=O)=O)cc4)c(C(N)=O)s3)c2cc1OC [GW869979] | 0
36 | CCC(=O)c1c(-c2ccccc2)c2cc(Cl)ccc2c(=O)n1Cc1cc(S(C)(=O)=O)n(CC(N)=O)n1 | 0

tested on: T2, YES; details: concentration: 1 μM, replicates: in singlicate; n = 1
T2 construct: gene YES1

Row | SMILES | %Inh [%]
37 | Nc1nc(N)c2nc(-c3ccccc3)[nH]c2n1 [SKF-12778] | 11
38 | COc1cc2nccc(Nc3cccc(Oc4ccccc4)c3)c2cc1OC.Cl [GW284543] | 19
39 | CCc1ccc(-c2ccc3c(c2)-c2nn(C)cc2S(=O)(=O)N3C)cc1 | 0
40 | O=C(NCc1cccs1)c1cc(C(=O)c2c(Cl)cccc2Cl)c[nH]1 [GW823670] | 0
41 | CCCC(=O)Nc1n[nH]c2ncc(-c3cccc4ccccc34)cc12 [SB-642057] | 9
42 | CCC(=O)c1c(-c2ccccc2)c2cc(Cl)ccc2c(=O)n1Cc1cc(S(C)(=O)=O)n(CC(F)F)n1 | 0
43 | Nc1ncnc2c1ncn2-c1cccc(F)c1 [SKF-97560] | 16
44 | Cc1c(Cn2c(C)nn3c(=O)cc(N4CCO[C@H](C)C4)nc23)cccc1C(F)(F)F [GSK2373690] | 10
45 | COc1cc(Nc2nccc(N3CCC(NC(=O)C4COc5ccccc5O4)C3)n2)cc(OC)c1OC (stereo not drawn) [GSK1379761] | 27
46 | Cc1ccccc1COc1cc(-n2cnc3cc(Cl)ccc32)sc1C(N)=O [GW813349] | 0
47 | Cc1ccc(-c2ccc3c(ccc4sc5c(c43)NC[C@@H](C)N=C5N(C)C)n2)cn1 | 0
48 | Fc1cccc(CSc2nnc(-c3ccc4c(c3)CCO4)o2)c1 | 8
49 | CN1C(=O)C(Nc2cc(Cl)c(O)c(Cl)c2)=C(c2ccc(Cl)cc2)C1=O [SB-404321] | 0
50 | CCC(=O)c1c(-c2ccccc2)c2cc(Cl)ccc2c(=O)n1Cc1ccc(C(=O)O)cc1 | 0
51 | COc1cc(Nc2nccc(N3CCC(NC(=O)C(C)c4ccc(Cl)cc4)C3)n2)cc(OC)c1OC (stereo not drawn) [GSK1379757] | 5
52 | C[C@@H]1CC[C@H](C(=O)NC2CCCCC2)CN1c1cc(-c2ccc3c(N)n[nH]c3c2)nc(N)n1 [GSK2291363] | 21
53 | COc1ccc(-c2coc3ccc(-c4nnc(SCc5cccc(C#N)c5)o4)cc23)cc1 | 0
54 | CCS(=O)c1ccc(-c2coc3ccc(-c4nnc(C)o4)cc23)cc1 (stereo not drawn) | 0

Row | SMILES | %Inh [%]
55 | Cc1cc(Nc2nc(-c3cccc(C)n3)nc3ccccc23)ccn1 [GW872411] | 0
56 | COC(=O)c1c(-c2ccccc2)c2cc(Br)ccc2c(=O)n1Cc1ccc(S(C)(=O)=O)cc1 | 0
57 | Nc1nccc2scc(-c3ccc4c(c3)CCN4C(=O)Cc3ccccc3)c12 [GSK2576924] | 5
58 | O=C(NCCNc1ccnc(Nc2ccc(F)cc2)n1)Nc1ccc2c(c1)OCO2 [GSK1379882] | 0
59 | COC(=O)c1c(-c2ccccc2)c2cc(Br)ccc2c(=O)n1Cc1ccc(NC(=O)CCC(=O)O)cc1 | 0
60 | Nc1ncnc2c1ncn2-c1ccc(Cl)cc1 [AH2635] | 0
61 | O=C(Nc1n[nH]c2cc(-c3ccccc3F)ccc12)C1CC1 [SB-733371] | 0
62 | Nc1n[nH]c2nnc(-c3ccccc3)c(-c3ccccc3)c12 [GW554060] | 17
63 | FC(F)(F)c1ccc(-c2ncn(CCCN3CCOCC3)c2-c2ccncc2)cc1 [SB-217780] | 3
64 | COc1ccc(-n2cnc3c(N)ncnc32)cc1 [SKF-97236] | 0
65 | CCC(=O)c1c(-c2ccccc2)c2cc(Cl)ccc2c(=O)n1Cc1cc(C(=O)NC2CC2)n(C)n1 | 0
66 | CCC(=O)c1c(-c2ccccc2)c2cc(Cl)ccc2c(=O)n1Cc1cc(S(C)(=O)=O)n(CCC(C)(C)O)n1 | 0
67 | COC(=O)c1c(-c2ccccc2)c2cc(C)ccc2c(=O)n1Cc1ccccc1 | 0
68 | COc1cc(Nc2ccnc3ccc(C(F)(F)F)cc23)cc(OC)c1OC [GW577382] | 13
69 | COc1ccc(-c2cc3c(C)nc(N)nc3n([C@H]3CC[C@H](OCCO)CC3)c2=O)cn1 | 0
70 | Cc1nnc(-c2ccc3ncn(-c4ccc(S(C)=O)cc4)c3c2)o1 (stereo not drawn) | 7
71 | COc1cc2ncn(-c3cc(OCc4ccc(S(C)(=O)=O)cc4)c(C(N)=O)s3)c2cc1OC [GW869979] | 28
72 | CCC(=O)c1c(-c2ccccc2)c2cc(Cl)ccc2c(=O)n1Cc1cc(S(C)(=O)=O)n(CC(N)=O)n1 | 0
